Assay results: PubChem BioAssay (EPA / NIEHS)
Records with an inconclusive call do not appear. The source made the active and inactive calls. Rule for the calls: active = hit-call score of the fitted dose curve at least 0.9, where 1 is the maximum; inconclusive = response in the unintended direction; inactive = score below 0.9.

Assay: Tanguay_ZF_120hpf_PE_legacy: (Legacy) Oregon State University Tanguay Lab 120 Hour Post-fertilization zebrafish Assay for Pericardial Edema (AID 2283640);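 for AC50: potency for increased incidence of pericardial edema versus DMSO baseline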
In short: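 Scoring was binary, by brightfield microscopy at 120 hpf, and skipped where mortality occurred. Wild-type embryos were kept under sealed, foil-covered static exposure at 28C in 0.64% (vol/vol) DMSO.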

| SMILES | outcome | AC50 |
| --- | --- | --- |
| CCCCCCCCCCCCCCCC | inactive |  |
| Cc1ccc(C)c(O)c1C | inactive |  |
| Cc1ccc(C(C)C)c(O)c1 | inactive |  |
| NCC1(Cc2noc(=O)[nH]2)CCCCC1 | inactive |  |
| Oc1ccc2ccccc2c1N=Nc1ccccc1 |  | 35.2 µM (active) |
| Nc1ccccc1N |  | 10.5 µM (active) |
| Cc1cccc(C)c1O | inactive |  |
| CC1=C(/C=C/C(C)=C/C=C/C(C)=C/CO)C(C)(C)CCC1 | inactive |  |
| CC(CO)OC(C)CO (stereo unspecified) (tested in a mixture with another compound) | inactive |  |
| CC1(C)NC(=O)NC1=O | inactive |  |
| c1cc(-c2ccncc2)ccn1 | inactive |  |
| Cc1ccc(Cl)cc1 | inactive |  |
| NC(=O)Cn1c(=O)cc(CCN2CCN(c3nccc4sccc34)CC2)c2ccc(F)cc21 | inactive |  |
| C=CCOC(=O)c1ccccc1C(=O)OCC=C |  | 46.9 µM (active) |
| CCCCCCCCCCCC(=O)OC | inactive |  |
| Cc1c(C(=O)O)c(O)cc2c1C(=O)c1c(O)c([C@@H]3O[C@H](CO)[C@@H](O)[C@H](O)[C@H]3O)c(O)c(O)c1C2=O | inactive |  |
| CNC(=O)[C@H]1O[C@@H](n2cnc3c(NCc4cc(Cl)ccc4OCc4cc(C)no4)ncnc32)[C@H](O)[C@@H]1N | inactive |  |
| CCCCOC(=O)CCCCCCCCC(=O)OCCCC | inactive |  |
| CCCCCCCCCCCCCCCCCC(=O)O | inactive |  |
| CC=Cc1ccc(O)c(OC)c1 | inactive |  |

Assay: Tanguay_ZF_120hpf_BRAI_legacy: (Legacy) Oregon State University Tanguay Lab 120 Hour Post-fertilization zebrafish Assay for Brain Malformation (AID 2283641)
In short: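 Binary brightfield scoring of brain malformation at 120 hpf in Tropical 5D larvae held under static exposure at 28C (0.64% v/v DMSO), non-mortality endpoints skipped if dead. Positive control: 5uM trimethyltin chloride; fit versus DMSO.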

| SMILES | outcome |
| --- | --- |
| CNCc1cc(F)ccc1Oc1ccc(Cl)c(Cl)c1 | inactive |
| NS(=O)(=O)c1cc2c(cc1Cl)NCNS2(=O)=O | inactive |
| Cc1cccc(C)c1O | inactive |
| CN[C@H]1CC[C@@H](c2ccc(Cl)c(Cl)c2)c2ccc(S(N)(=O)=O)cc21 | inactive |
| CCCCCCCCCCCCCO | inactive |
| COc1ccc(C)cc1N | inactive |
| c1cc(-c2ccncc2)ccn1 | inactive |
| Nc1ccc2c(c1)C(=O)c1ccccc1C2=O | inactive |
| Cc1ccc(Cl)cc1 | inactive |
| C[C@]12C=CC(=O)C=C1CC[C@@H]1[C@@H]2C(=O)C[C@@]2(C)[C@H]1CC[C@]2(O)C(=O)CO | inactive |
| CCCCCCCCCCCCCCCCCC(=O)O | inactive |

Assay: Tanguay_ZF_120hpf_SOMI_legacy: (Legacy) Oregon State University Tanguay Lab 120 Hour Post-fertilization zebrafish Assay for Somite Malformation (AID 2283647)
In short: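 Binary somite-defect scoring at 120 hpf, omitted for embryos that died, in wild-type (Tropical 5D) zebrafish with chorion removed by pronase at 4 hpf; static exposure began 6 hpf, single embryos per well, 28C, 0.64% DMSO; fitted positive versus DMSO.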

| SMILES | outcome |
| --- | --- |
| CCCCCCCCCCCCCCCC | inactive |
| Cc1ccc(C)c(O)c1C | inactive |
| NS(=O)(=O)c1cc2c(cc1Cl)NCNS2(=O)=O | inactive |
| Oc1ccc2ccccc2c1N=Nc1ccccc1 | inactive |
| Nc1ccc(S(=O)(=O)c2ccc(N)cc2)cc1 | inactive |
| Nc1ccccc1N | inactive |
| CC1=C(/C=C/C(C)=C/C=C/C(C)=C/CO)C(C)(C)CCC1 | inactive |
| CCCCCCCCCCCCCO | inactive |
| COc1ccc(C)cc1N | inactive |
| Nc1ccc2c(c1)C(=O)c1ccccc1C2=O | inactive |
| C=CCOC(=O)c1ccccc1C(=O)OCC=C | inactive |
| CCCCCCCCCCCC(=O)OC | inactive |
| C[C@]12C=CC(=O)C=C1CC[C@@H]1[C@@H]2C(=O)C[C@@]2(C)[C@H]1CC[C@]2(O)C(=O)CO | inactive |
| Cc1ccc(N(C)C)cc1 | inactive |
| Cc1c(C(=O)O)c(O)cc2c1C(=O)c1c(O)c([C@@H]3O[C@H](CO)[C@@H](O)[C@H](O)[C@H]3O)c(O)c(O)c1C2=O | inactive |
| CNC(=O)[C@H]1O[C@@H](n2cnc3c(NCc4cc(Cl)ccc4OCc4cc(C)no4)ncnc32)[C@H](O)[C@@H]1N | inactive |
| CCCCOC(=O)CCCCCCCCC(=O)OCCCC | inactive |

Assay: Tanguay_ZF_120hpf_PFIN_legacy: (Legacy) Oregon State University Tanguay Lab 120 Hour Post-fertilization zebrafish Assay for Pectoral Fin Malformation (AID 2283648);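 note: each larva judged yes or no for fin defect by brightfield with dead larvae skipped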
In short: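 Binary pectoral fin malformation call at 120 hpf by brightfield microscopy; 5D wild-type zebrafish, chorion removed at 4 hpf, one embryo per well from 6 hpf, static exposure at 28C; DMSO (0.64% final) as baseline.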

| SMILES | outcome |
| --- | --- |
| CCCCCCCCCCCCCCCC | inactive |
| Cc1ccc(C)c(O)c1C | inactive |
| CNCc1cc(F)ccc1Oc1ccc(Cl)c(Cl)c1 | inactive |
| Cc1ccc(C(C)C)c(O)c1 | inactive |
| NCC1(Cc2noc(=O)[nH]2)CCCCC1 | inactive |
| NS(=O)(=O)c1cc2c(cc1Cl)NCNS2(=O)=O | inactive |
| Oc1ccc2ccccc2c1N=Nc1ccccc1 | inactive |
| Nc1ccc(S(=O)(=O)c2ccc(N)cc2)cc1 | inactive |
| Nc1ccccc1N | inactive |
| Cc1cccc(C)c1O | inactive |
| CN[C@H]1CC[C@@H](c2ccc(Cl)c(Cl)c2)c2ccc(S(N)(=O)=O)cc21 | inactive |
| CC1=C(/C=C/C(C)=C/C=C/C(C)=C/CO)C(C)(C)CCC1 | inactive |
| CC(CO)OC(C)CO (stereo unspecified) (tested in a mixture with another compound) | inactive |
| CCCCCCCCCCCCCO | inactive |
| CC1(C)NC(=O)NC1=O | inactive |
| COc1ccc(C)cc1N | inactive |
| c1cc(-c2ccncc2)ccn1 | inactive |
| Nc1ccc2c(c1)C(=O)c1ccccc1C2=O | inactive |
| Cc1ccc(Cl)cc1 | inactive |
| NC(=O)Cn1c(=O)cc(CCN2CCN(c3nccc4sccc34)CC2)c2ccc(F)cc21 | inactive |
| C=CCOC(=O)c1ccccc1C(=O)OCC=C | inactive |
| CCCCCCCCCCCC(=O)OC | inactive |
| C[C@]12C=CC(=O)C=C1CC[C@@H]1[C@@H]2C(=O)C[C@@]2(C)[C@H]1CC[C@]2(O)C(=O)CO | inactive |
| Cc1ccc(N(C)C)cc1 | inactive |
| Cc1c(C(=O)O)c(O)cc2c1C(=O)c1c(O)c([C@@H]3O[C@H](CO)[C@@H](O)[C@H](O)[C@H]3O)c(O)c(O)c1C2=O | inactive |
| CCCCOC(=O)CCCCCCCCC(=O)OCCCC | inactive |
| CCCCCCCCCCCCCCCCCC(=O)O | inactive |
| CC=Cc1ccc(O)c(OC)c1 | inactive |
